An excerpt weighted towards active compounds, which were near 2.1% of everything screened.
aDG glyco up: activators of alpha-DG glycosylation, primary screen, uHTS, Pro5-aDG cells, AlphaScreen; activation, % at 10 µM; alpha-DG glycosylation AlphaScreen (IIH6); 0% Pro5, 100% B10-LARGE cell signal; AID 624168, 2012; 360,000 compounds, 0.22% hits;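 active = activation of at least 8% versus controls, or a plate z-score of at least 8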;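 also: Pro5 are CHO cells carrying HIG-tagged alpha-DG that lacks glycosylation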
GalR3 antagonist: GalR3 antagonists in HEK293 cells, primary screen, cell-based, fluorescence readout | inhibition, % at 3 µM | 360,000 compounds, 0.44% hits | HEK293 GalR3-CNG cAMP membrane potential fluorescence; galR3 body fused to GalR1 C-terminus;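 active = inhibition above the screen-wide average plus 3 SD, cut at about 13% in these data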;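 also: forskolin and galanin both at EC90 stimulate the cells; cAMP rise reported by CNG channel membrane potential dye signal; 0% = forskolin plus galanin with DMSO and 100% = forskolin alone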
NR2F2 inh: NR2F2 transcriptional activity inhibitors, primary screen, cell-based, luciferase reporter, HEK293T, luminescence | 370,000 compounds, 0.7% hits | inhibition, % at 8.6 µM | AID 686940, 2013 | HEK293T NGFI-A luciferase reporter;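 active = inhibition above a per-plate cutoff, mean inhibition of test wells between control levels plus 3 SD, cut at about 38% in these data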;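 also: cells cotransfected with COUP-TFII expression vector driving the NGFI-A reporter; 0% = median of COUP-TF2 test wells and 100% = reporter-only cells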
Target sequence (P24468 whole entry, looked up): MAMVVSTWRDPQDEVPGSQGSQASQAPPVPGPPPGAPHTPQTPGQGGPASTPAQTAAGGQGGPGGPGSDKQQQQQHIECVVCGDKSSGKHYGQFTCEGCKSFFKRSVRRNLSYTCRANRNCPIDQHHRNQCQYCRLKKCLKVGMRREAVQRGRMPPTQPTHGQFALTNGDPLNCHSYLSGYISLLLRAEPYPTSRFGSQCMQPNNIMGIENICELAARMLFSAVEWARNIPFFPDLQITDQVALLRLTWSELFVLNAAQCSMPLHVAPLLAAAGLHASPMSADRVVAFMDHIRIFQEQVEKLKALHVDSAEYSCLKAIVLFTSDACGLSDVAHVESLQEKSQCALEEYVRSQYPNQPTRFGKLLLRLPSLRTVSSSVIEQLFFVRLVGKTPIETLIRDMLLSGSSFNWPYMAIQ
Gli-Sufu block: Gli-Sufu pathway antagonists, primary screen, luciferase luminescence, Sufu-KO-LIGHT cells, uHTS; Sufu-KO-LIGHT fibroblasts, Gli luciferase reporter luminescence; inhibition, % at 5 µM; 340,000 compounds, 0.74% hits; AID 588413, 2011;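 active = inhibition above about 55%, limit read from the data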;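 also: 0% = DMSO-treated cells and 100% = wells with medium but no cells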
Env fusion inh: inhibitors of HIV-1 Env-driven cell-cell fusion, primary screen, HeLa-JRFL effector, CEM21 target cells, luciferase | inhibition, % at 12.3 µM | 360,000 compounds, 1.1% hits | AID 651610, 2012;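 active = mean replicate inhibition score of at least 50 and every replicate individually at or above 50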;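 also: 0% = plate neutral controls and 100% = maraviroc near 300 nM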
* hit, by the source's call; / = no result given; [ ] = remark or other dose.

SMILES	aDG glyco up	GalR3 antagonist	NR2F2 inh	Gli-Sufu block	Env fusion inh
COc1ccccc1NC(=O)Nc1cnccn1	0	-2	1	0	30
CCOc1ccc2nc3cc(NCc4ccc(OC)cc4)ccc3c(N)c2c1	0	/	/	64*	/
COC(=O)C[C@@H]1C[C@@H]2c3cc(NS(=O)(=O)c4cccc(OC)c4)ccc3O[C@@H]2[C@@H](CO)O1	/	/	/	/	2[16.7 µM]
COc1ccc(C2=NS(=O)(=O)N(C)C(C(=O)NC(C)c3ccccc3)=C2)cc1OC (stereo not given)	0	6	-3	27	-36
Cc1noc(C)c1S(=O)(=O)N(C)C[C@H]1OCCCC[C@H](C)Oc2ccc(NC(=O)Nc3ccccc3)cc2C(=O)N([C@@H](C)CO)C[C@@H]1C	/	/	/	/	65*[16.7 µM]
O=C(Nc1ccc(Cl)c(Cl)c1)N[C@H]1CC[C@H](CCn2cc(C3CCCCC3)nn2)O[C@@H]1CO	/	/	/	/	63*[16.7 µM]
C=CCC[C@H](Cc1ccc(F)cc1)C(=O)OC[C@@H](NC(=O)[C@@H](CC=C)CC(=O)N(CCO)Cc1ccccc1)C(C)(C)C	0	-8	7	6	72*
CC(C)C#Cc1ccc2c(c1)O[C@@H](CN(C)Cc1cncnc1)[C@@H](C)CN([C@H](C)CO)S2(=O)=O	/	/	/	/	-6[16.7 µM]
CCC(C(=O)OCC(=O)c1c(N)n(CC(C)C)c(=O)n(C)c1=O)c1ccccc1 (stereo not given)	2	1	2	47	60*
CC(=O)Nc1ccc2c(c1)C(=O)N(C)[C@@H]1CC[C@H](CC(=O)NCc3ccc(F)cc3)O[C@@H]1CO2	/	/	/	/	-3[16.7 µM]
COc1ccc(C(=O)NC(=S)N2CCCC2)cc1	0	0	3	5	-1
CCCC(=O)Nc1ccc2c(c1)C(=O)N(C)C[C@@H](OC)[C@@H](C)CN(Cc1nccs1)[C@@H](C)CO2	/	/	/	/	58*[16.7 µM]
C[C@@H]1CN([C@@H](C)CO)C(=O)Cc2cc(NC(=O)Nc3ccc4c(c3)OCO4)ccc2O[C@H]1CN(C)CC1CCCCC1	/	/	/	/	17[16.7 µM]
C[C@H](CO)N1C[C@H](C)[C@H](CN(C)Cc2ccccc2)Oc2cc(-c3ccccc3)ccc2S1(=O)=O	/	/	/	/	79*[16.7 µM]
O=S1(=O)N[C@H](Cc2ccccc2)COc2cccc(F)c21	/	-3	3	/	57*
Cc1ccc(S(=O)(=O)Nc2cccc3ncccc23)s1	0	/	/	85*	/
CC[C@@]12C(=O)N(c3cccc(Br)c3)C(=O)N1[C@H](c1ccc(F)cc1)[C@@H]1C(=O)N(C3CCCCC3)C(=O)[C@@H]12	0	-3	-3	3	93*
c1cc(-c2nnc3sc(C4CCCCC4)nn23)ccn1	0	-4	29	-10	63*
CC(=O)NC(c1ccc(C)cc1)c1cc([N+](=O)[O-])c2cccnc2c1O (stereo not given)	1	-6	15	13	48*
C[C@H]1CN([C@@H](C)CO)C(=O)c2cc(C3=CCCC3)cnc2O[C@H]1CN(C)C	/	/	/	/	-2[16.7 µM]
C=CCCN(CC#C[C@H]1Oc2ccccc2S(=O)(=O)N2CCC[C@@H]12)S(=O)(=O)c1ccc(C)cc1	/	/	/	/	10[16.7 µM]
O=C1CCCC2=C1C(c1ccc(Cl)cc1)C1C(=O)c3ccccc3C1=N2 (stereo not given)	0	-5	-11	2	59*
C[C@@H]1CN([C@H](C)CO)C(=O)c2cccc(NC(=O)Nc3ccc(F)cc3)c2O[C@@H]1CN(C)S(C)(=O)=O	/	/	/	/	13[16.7 µM]
Nc1c(S(=O)(=O)c2ccccc2)c2nc3ccccc3nc2n1CCN1CCOCC1	0	-5	-1	11	-6
O=C(OCCO)c1c(-c2ccccc2)oc2c1C(OCCO)CCC2 (stereo not given)	0	-5	19	/	61*
SMILES	aDG glyco up	GalR3 antagonist	NR2F2 inh	Gli-Sufu block	Env fusion inh
CSCCC(NS(=O)(=O)c1ccc2c(c1)oc(=O)n2C)C(=O)NC1CCN(Cc2ccccc2)CC1 (stereo not given)	0	-2	1	37	-2
O=C(/C=C/c1ccccc1)NC(NC(=S)Nc1ccc(C(=O)O)cc1)C(Cl)(Cl)Cl (stereo not given)	0	-2	3	3	-39
CCOC(=O)CN(C(=O)CSc1nnnn1C)c1ccccc1	0	-5	-13	0	71*
CCOc1ccc(OCC)c(NC(=O)CN2CCN(c3cc(C)ccc3C)CC2)c1	0	-1	2	1	61*
O=C(Nc1ccc(Cl)c(S(=O)(=O)N2CCCCC2)c1)c1cccnc1	1	-6	35	-1	8
O=S(=O)(c1ccccc1)c1nc(-c2ccco2)oc1NCCN1CCOCC1	0	-5	10	-1	/
COc1ccc(S(=O)(=O)N(C)C[C@@H]2OCCCC[C@H](C)Oc3ccc(NS(C)(=O)=O)cc3C(=O)N([C@H](C)CO)C[C@H]2C)cc1	/	/	/	/	2[16.7 µM]
CCOc1ccc(C(=O)C2CCN(CC(=O)Nc3ccccc3N3CCOCC3)CC2)cc1	1	-7	0	11	70*
COc1ccc(OCC(=O)Nc2cc(-c3nn(C)c(=O)c4ccccc34)ccc2OC)cc1	1	0	-15	33	86*
Cc1cccc(C)c1NC(=O)COn1nnc2ccc(C(F)(F)F)cc21	0	-2	-8	1	8
CC(C)C(=O)N1CCN(c2nc3ccc(Cl)cc3s2)CC1	0	0	-4	-82	-23
Cc1noc(C)c1S(=O)(=O)Nc1ccc2c(c1)C(=O)N([C@@H](C)CO)C[C@@H](C)[C@@H](CN(C)Cc1ccc(C(F)(F)F)cc1)OCCCC[C@H](C)O2	/	/	/	/	-1[16.7 µM]
OCC[C@@H]1C[C@@H](O)[C@H](O)[C@]2(OCc3ccccc32)O1	0	-4	-8	-7	69*
Cn1c(C(=O)NCCCN2CCN(c3ccccc3F)CC2)cc2c(=O)[nH]c3ccccc3c21	0	-1	-3	7	94*
CN(C)C(=O)C[C@@H]1C=C[C@@H](NC(=O)NC2CCCC2)[C@@H](CO)O1	/	/	/	/	10[16.7 µM]
COc1cccc(NC(=O)CN(c2ccccc2OC)S(=O)(=O)c2cccs2)c1	0	-4	8	1	64*
COc1ccc(OC(F)(F)F)cc1CC1(C)C(=O)Nc2cccc(Cl)c21 (stereo not given)	0	-7	13	/	83*
O=c1cnnc(N/N=C/c2ccccn2)[nH]1	0	-2	-3	74*	-84
CC1(Cc2ccccc2C#N)C(=O)Nc2cc(-c3ccccc3Cl)ccc21 (stereo not given)	0	-6	20	/	57*
Cc1cc(SCC(=O)N2CCCC2=O)nc2ccccc12	0	-3	-3	-6	58*

Compound activity as filed in PubChem.
